In the OligoGym collection one finds sensor-assay potency score (higher = more potent) data, which are given here for 21 sequences.
Further: reference of the scale not given here.

One experiment has as its target ATP10B. The experiment in a line: pooled miR-30 sensor sort-seq; sequence = guide strand. As to conditions: shRNA.
On to TTGAAGAATATCATCTGCCAGT, for which the sensor-assay potency score (higher = more potent) was -0.482. Take TTGACTATCATACTCTTCTGGA: the sensor-assay potency score (higher = more potent) was 0.0435. Still for that read-out and setting: the figure for TCGCTTAGCATTTTCTTGGTGA is 0.0526; for TTGATGGTGACCCTCTGCCTGG it is -1.45; for TAAGGTGAGTTGATTCTCCAGA it is 0.552. Still for that read-out and setting: the value for TTTATCTGGAGTTACATCTTTT was -0.334; that for TTGGTGTAGACAACAATCTCGC was -0.19; that for TAACATGGTGATTTCTCTGTGG was 0.162. In turn, TTTATTGCTTTATCAAAGCGGT showed a sensor-assay potency score (higher = more potent) of -0.352. Still for that read-out and setting: the value for TTCTTGGTGAGAATACTCGCTG was -0.605; that for TTTGTCTCTCCATCCAAGCTGG was -0.607.

In another experiment the target is ATP13A3. The experiment is described as above. The following applies: shRNA.
As to TTGACGTACAAGAAACACCTTC, the sensor-assay potency score (higher = more potent) amounted to 0.452.

TTGACATGATCCATTCTCCTTA gave a sensor-assay potency score (higher = more potent) of -0.0274. Sequence TAAAGCTTTAGCTTCTGTGGTT displayed a sensor-assay potency score (higher = more potent) of -0.122. In turn, TAGACATAGATTTTGGACTTGA gave a sensor-assay potency score (higher = more potent) of -0.0415. Turning to TATAACACTGAACAGCTGGAAA, the sensor-assay potency score (higher = more potent) was -0.978. TAGATTTTGGACTTGAAACTGG yielded a sensor-assay potency score (higher = more potent) of -0.128. For TTAATTGCAGCTCTGACACAGG, the sensor-assay potency score (higher = more potent) came out at 0.0379. Regarding TTCGGTTTCATTGTCTACGTGT, the sensor-assay potency score (higher = more potent) was 0.717. On the same count and under the same terms, the value for TTCATCAGTAGTCCTCAGCAGC was -0.704; that for TTCTTCAGTTGCTTCTTCCAGA was -0.0869.
